RORgamma inh = blocks mouse ROR gamma transcriptional activity | Potency, µM (doses to about 53.6 µM), for the others: at the highest dose activity change, negative = inhibition, hits mostly inhibitors | P51450 | 310,000 compounds, 5.4% hits | Drosophila S2 Gal4-RORgamma UAS-luciferase reporter, 20 h; note: % is set by controls: 0 for no effect and ±100 for the full control effect; nearly all actives have a fitted effect of over 60% in size
Target sequence (P51450 whole entry, looked up, the tested form may be a part): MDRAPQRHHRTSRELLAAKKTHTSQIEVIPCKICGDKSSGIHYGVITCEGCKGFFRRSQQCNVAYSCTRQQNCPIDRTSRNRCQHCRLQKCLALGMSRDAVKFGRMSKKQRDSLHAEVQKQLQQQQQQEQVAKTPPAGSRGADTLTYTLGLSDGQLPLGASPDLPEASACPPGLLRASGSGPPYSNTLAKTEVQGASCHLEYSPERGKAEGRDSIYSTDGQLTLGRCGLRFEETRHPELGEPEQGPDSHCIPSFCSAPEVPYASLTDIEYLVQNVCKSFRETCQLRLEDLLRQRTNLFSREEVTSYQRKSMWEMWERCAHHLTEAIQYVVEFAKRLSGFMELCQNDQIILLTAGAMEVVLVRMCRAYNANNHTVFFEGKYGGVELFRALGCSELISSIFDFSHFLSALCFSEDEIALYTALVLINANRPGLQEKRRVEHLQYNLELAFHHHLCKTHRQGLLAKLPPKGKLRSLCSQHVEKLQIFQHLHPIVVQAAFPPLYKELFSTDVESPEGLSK
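Luciferase reporter read in Schneider cells carrying Gal4-RORγ (mouse) and UAS-Photinus luciferase; cells given compound 1 h before 700 uM copper sulfate induction, then incubated 20 h at ambient temperature.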
ATXN2 expr inh = ATXN2 expression inhibition. Potency, µM (highest dose often 57 µM), for inactives: top-dose activity change, negative = inhibition, hits mostly inhibitors. 360,000 compounds, 0.72% hits. HEK-293 ATXN2-luciferase reporter, luminescence, 24 h; note: % is set by controls: 0 for no effect and ±100 for the full control effect; nearly all actives have a fitted effect of over 55% in size
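ATXN2-luciferase reporter cells (luciferase flanked by upstream and downstream ATXN2 gene portions) were treated 24 h at 37 °C with compounds at up to 57 uM. SteadyGlo luminescence gave expression; GF-AFC fluorescence gave viability.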
ATXN viability = viability counter-screen for ATXN expression inhibitors; 400,000 compounds, 0.49% hits; S2 cells (HEK-293 line with an ATXN2-luciferase reporter) viability, CellTiter-Fluor protease fluorescence, 24 h; Potency, µM (highest dose often 56.7 µM), most hits filed as cytotoxic; note: nearly all actives have a fitted effect of over 40% in size
VP16 counter = Gal4-VP16 reporter inhibition counter-screen | AID 2546 | Potency, µM (titrated, usually from 53.6 µM), for inactives: top-dose activity, negative = inhibition, usual class: inhibitors | 310,000 compounds, 3.5% hits | Drosophila S2 Gal4-VP16 UAS-luciferase, luminescence, 20 h;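 note: Gal4-VP16 expression switched on by copper sulfate through the metallothionein promoter; % is set by controls: 0 for no effect and ±100 for the full control effect; nearly all actives have a fitted effect of over 50% in size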
HepG2 tox = counter-screen for TGF-b inhibitors: cytotoxicity in HepG2 cells; 410,000 compounds, 0.76% hits; HepG2 CAGA-GFP viability, ATP luminescence, 18 h; Potency, µM (doses to about 46.1 µM), for the others: at the highest dose activity change, negative = cytotoxicity, usual class: cytotoxic
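HepG2 CAGA-GFP cells (1000/well, DMEM with 1% FBS) received compound, then TGF-beta at 500 pg/mL final, and were incubated 18 hours at 37 degrees C. Viability was read by CellTiter-Glo luminescence. Media-only wells were set as complete cell-killing and DMSO as no toxicity.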
TGFb SMAD3 inh = TGF-b pathway inhibition; HepG2 CAGA-GFP TGF-b/SMAD3 reporter, GFP fluorescence, 18 h; TGF-beta stimulated, 500 pg/mL final; Potency, µM (titrated, usually from 46.1 µM), without a hit: at the highest dose activity, negative = inhibition, hits mostly inhibitors; 410,000 compounds, 1.2% hits; AID 588855; note: % is set by controls: 0 for no effect and ±100 for the full control effect; nearly all actives have a fitted effect of over 65% in size
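Read-out: total well GFP (ex488/em500-530) summed from mean per-cell fluorescence. Cells: HEPG2 CAGA-GFP, 1% FBS DMEM, 18 h at 37 degrees C with 500 pg/mL final TGF-beta. Unstimulated wells served as the full-inhibition control; stimulated DMSO wells = 0%.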
* marks the source's active call; other numbers are inactive results; i = inactive; ? = inconclusive; · = no result given; [ ] = remark or other dose. An excerpt weighted towards active compounds, which were near 6.3% of everything screened. Calls come from the whole dose curve; as a rule, active = well fitted curve in the direction sought with a large enough effect; inconclusive = small, poorly fitted or top-dose-only effect, or another doubt; inactive = no such curve, though single readings can be large; an effect the other way counts as inactive or inconclusive. Potency is the fitted concentration of half-maximal effect.

SMILES	RORgamma inh	ATXN2 expr inh	ATXN viability	VP16 counter	HepG2 tox	TGFb SMAD3 inh
S=C(NCCc1cccc(Cl)c1)NCc1ccccc1	8.91µM*	·	·	?	·	·
CCOc1ccccc1-c1cc(-c2n[nH]c(=S)n2CC)c2ccccc2n1	5.62µM*	68.4%	i	-15.5%	-7.9%	?
COc1cc(C(=O)Nc2ccccc2OCc2cc(=O)n3c(C)csc3n2)cc(OC)c1OC	·	3.1%	?	·	0.8%	0.9%
CCOC(=O)N1CCC(=NNC(=O)c2ccc(O)cc2)CC1	8.91µM*	-12.5%	i	?	-4.4%	?
Cc1ccc(-c2cc(-c3n[nH]c(=S)n3C)c3ccccc3n2)cc1	1.26µM*	4.4%	i	-14.4%	-15.4%	-0.8%
CCCCC(=O)Nc1nnc(S(=O)(=O)N(C)Cc2ccc(Cl)cc2)s1	·	·	·	·	11.8%	-0.6%
CCN1CCN(C2=C(NS(=O)(=O)c3ccccc3)C(=O)c3ccccc3C2=O)CC1	10µM*	·	?	?	-114.8%	11.2µM*
O=C(c1ccncc1)N1CCC2(CC1)CN(c1ccccc1)C2	-0.2%	·	·	11.6%	·	·
C=CC(=O)N1C/C(=C/c2ccccc2)C(=O)/C(=C\c2ccccc2)C1	·	6.7µM*	9.47µM*	·	1.78µM*	2.24µM*
Cc1ccc(OCC(=O)c2cc(C)n(-c3ccccc3)c2C)c([N+](=O)[O-])n1	-66.1%	3.16µM*	i	?	-14.6%	?
CCOc1ccc2[nH]c3c(N4CCc5ccccc5C4)ncnc3c2c1	?	-63.9%	?	?	-80.1%	?
COc1ccc(Cl)cc1NC(=S)Nc1ccccc1C	11.2µM*	-5.3%[11.3 µM]	i	?	9.6%	-3.1%
COc1cc2c(cc1OC)C(C1C(=O)CC(C)(C)CC1=O)N(C(=O)CCl)CC2 (stereo not drawn)	-4.1%	·	i	0.9%	4.2%	28.2%
CCc1nc2ccccc2n1Cc1ccc(OC)c(OC)c1	-26.0%	-2.0%	i	-9.8%	-25.3%	6.9%
COc1cccc(-c2cc3nc(NCc4ccccc4F)n(C)c(=O)c3s2)c1	·	0.3%	i	·	-25.5%	-22.2%
CCOc1ccc2[nH]c(=O)c(C(c3nnnn3Cc3ccco3)N3CCN(C)CC3)cc2c1 (stereo not drawn)	3.55µM*	-15.5%	i	3.55µM*	-14.4%	-12.1%
CC1=C/C(=N\NC(=O)c2ccc(O)cc2)CC1	12.6µM*	-8.3%[11.3 µM]	i	?	-12.6%	-4.0%
COc1cccc(N2CCN(C(=O)c3ccc4nc(N5CCC(C)CC5)sc4c3)CC2)c1	12.6µM*	·	·	-20.1%	-22.3%	-6.7%
CCOc1cccc(-c2cc(-c3n[nH]c(=S)n3CC)c3ccccc3n2)c1	0.126µM*	6.8%	i	?	-13.7%	-3.4%
O=C(N/N=C/c1cccc(NC(=O)c2ccc(Cl)cc2)c1)c1cccc(O)c1	-9.4%	-9.8%	i	-5.5%	0.7%	-21.0%
CCC(=O)N1c2ccccc2CC1C(=O)NCCCN1CCN(c2ccccc2)CC1 (stereo not drawn)	·	1.2%	?	·	-4.6%	-2.0%
CCn1c(-c2cc(Br)cc(OC)c2O)nc2cc(S(=O)(=O)N(C)C)ccc21	3.55µM*	-5.8%	i	7.94µM*	-22.6%	-26.8%
O=C(/C=C/c1ccc(O)c([N+](=O)[O-])c1)c1ccc2ccccc2c1	-16.6%	-19.1%	i	-7.8%	-18.7%	?
C=CCN(CC=C)S(=O)(=O)c1ccc(C(=O)Nc2nnc(COC)o2)cc1	2µM*	·	?	7.08µM*	-17.7%	-10.8%
CCN(CC)c1ccc(NC(=O)C2CCN(S(=O)(=O)c3ccc4c(c3)oc(=O)n4C)CC2)c(C)c1	·	2.1%	i	·	-15.6%	?
SMILES	RORgamma inh	ATXN2 expr inh	ATXN viability	VP16 counter	HepG2 tox	TGFb SMAD3 inh
COc1ccccc1CNc1nc(NCc2ccccc2F)c2sccc2n1	·	?	?	·	-120.9%	12.6µM*
Nc1c(Cl)cnn(-c2ccccc2)c1=O	·	-16.5%	i	·	52.0%	0.0%
CCN1CCN(C(=O)N(c2ccccc2)c2ccccc2)CC1	?	-20.1%	?	4.2%	-4.4%	9.8%
Cc1c(-c2ccc(O)cc2)nn(-c2ccc(O)cc2)c1-c1ccc(OCCN2CCCCC2)cc1	?	·	·	-0.8%	·	·
O=C(OCc1cc(=O)n2nc(C3CC3)sc2n1)c1ccc(NC(=O)c2ccccc2F)cc1	·	3.6%	i	·	6.8%	15.2%
CC(=O)c1cccc(NC(=O)c2cccc3c(-c4cnn(C)c4)coc23)c1	·	-17.7%	i	·	-35.9%	-23.2%
S=C(NCCc1ccccc1)Nc1c(Cl)cccc1Cl	12.6µM*	1.1%	?	-27.2%	-38.7%	-23.6%
Cc1cc(C)cc(OC(C)C(=O)Nc2nonc2-c2ccc(Br)cc2)c1 (stereo not drawn)	·	?	?	·	-56.0%	15.8µM*
O=C(c1ccccc1)N1CCN(c2nc3ccc([N+](=O)[O-])cc3s2)CC1	?	·	?	8.91µM*	-37.9%	?
Oc1ccc(C[C@H]2CNC(=S)N2CCc2cc(C(F)(F)F)cc(C(F)(F)F)c2)cc1	17.8µM*	0.6%	i	-11.4%	-34.3%	?
O=S(=O)(Nc1ccc2c(c1)OCCO2)c1ccc(F)c(F)c1	12.8%	4.6%	i	-8.8%	-9.6%	-32.1%
Nc1[nH]c(=O)nc2nnsc12	·	·	·	·	7.1%	-1.1%
Cc1ccc(-n2c(Cl)c(Cl)nc(Cl)c2=O)cc1	2.82µM*	5.32µM*	·	5.01µM*	7.08µM*	5.01µM*
Cc1ccc(S(=O)(=O)NCc2ccc(C(=O)NCc3cccnc3)cc2)cc1	0.6%	·	·	2.5%	·	·
O=S(=O)(c1ccc(F)cc1)c1snnc1-c1ccccc1	?	14.1µM*	?	?	-29.0%	?
CCC1CCCCN1CCCNC(=O)c1ccc2c(c1)N(Cc1ccccc1)C(=O)c1ccccc1S2(=O)=O (stereo not drawn)	·	·	·	·	-51.4%	·
CCc1nc(N2CCCCC2C(=O)O)c2oc3ccccc3c2n1 (stereo not drawn)	21.6%	-9.5%	i	2.6%	-27.0%	-0.3%
CC(C)N(CCC(=O)c1ccc2ccccc2c1)Cc1ccccc1	2.82µM*	0.0%	?	2.51µM*	-64.4%	11.2µM*
CC1=C(C(=O)OC(C)C)C(c2cccc([N+](=O)[O-])c2)n2c(cc(=O)[nH]c2=S)N1 (stereo not drawn)	12.6µM*	-4.1%	i	-18.2%	9.8%	2.8%
CCN(CC)C(=O)Cn1c(=O)cc(C)c2c(C)nn(-c3cccc(Cl)c3C)c21	·	-27.1%	?	·	-9.6%	10.7%
COc1ccc(/C=N/Nc2ccccn2)c(OC)c1OC	?	47.0%	i	-6.2%	-5.0%	0.0%
COc1ccnc2c1CCCCC2S(=O)c1nc2ccccc2[nH]1 (stereo not drawn)	·	38.5%	i	·	·	·
O=C(N/N=C/c1ccco1)c1cc([N+](=O)[O-])cc([N+](=O)[O-])c1	5.62µM*	-9.4%	i	10µM*	0.0%	?
